CHX counter = counter-screen for Shiga toxin inhibitors: cycloheximide protein synthesis inhibition. cell reporter, cycloheximide protein synthesis inhibition counterscreen. max response, %. 300,000 compounds, 12% hits. AID 2314; in the data active = max response mostly above about 13%, no sharp cut-off; inactive = mostly below about 14%; also: read at 38.3 µM for the half of the compounds with a filed dose; 0% is about no effect
LmPK inh = LmPK (Leishmania mexicana) enzyme inhibition; Q27686; purified LmPK, Kinase-Glo ATP luminescence, 1 h; Potency, µM (series often up to 57.5 µM), for the others: at the highest dose activity change, negative = inhibition, actives largely listed as inhibitors; 290,000 compounds, 0.37% hits; AID 1721; also: potency is read from the fitted curve at half-maximal effect; % is scaled to controls: 0 for no effect and ±100 for the full control effect
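Screened at intermediate enzyme activity to detect both inhibitors and activators: LmPK at 0.1 nM, with a 0.5 nM enzyme column as activation reference. PEP 0.5 mM, ADP 0.1 mM; ATP detected by luminescence after 1 h.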
Sm TGR block = inhibitors of Schistosoma mansoni thioredoxin glutathione reductase; AID 485364; Potency, µM (highest dose often 114 µM), for inactives: top-dose activity change, negative = inhibition, most hits filed as inhibitors; 360,000 compounds, 3% hits; Q962Y6; purified TGR, DTNB reduction, TNB absorbance 405 nm; also: potency is read from the fitted curve at half-maximal effect; % is scaled to controls: 0 for no effect and ±100 for the full control effect; nearly all actives have a fitted effect of over 60% in size
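TGR 20 nM + NADPH 100 uM (dispensed conc.), cpd preinc 15 min RT; start with NADPH (500 uM addition) then DTNB (15 mM addition). Kinetic TNB absorbance, 405 nm filter. Four-parameter Hill fit across titration.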
Shiga inhibitor = inhibitors of Shiga toxin in Vero cells; AID 2315; inhibition, % at 38.7 µM; Vero cells, Shiga toxin protein synthesis inhibition reporter; 290,000 compounds, 9.2% hits; in the data active = inhibition mostly above about 28%, no sharp cut-off; inactive = mostly below about 43%; also: 0% is about no effect
FBPA Giardia inh = blocks Giardia fructose-bisphosphate aldolase activity. purified Giardia FBPA. A8B2U2. 290,000 compounds, 0.71% hits. Potency, µM (titrated, usually from 59.6 µM), for the others: top-dose activity, negative = inhibition, hits mostly inhibitors; also: potency is read from the fitted curve at half-maximal effect; % is scaled to controls: 0 for no effect and ±100 for the full control effect; nearly all actives have a fitted effect of over 55% in size
Target sequence (A8B2U2 whole entry, looked up): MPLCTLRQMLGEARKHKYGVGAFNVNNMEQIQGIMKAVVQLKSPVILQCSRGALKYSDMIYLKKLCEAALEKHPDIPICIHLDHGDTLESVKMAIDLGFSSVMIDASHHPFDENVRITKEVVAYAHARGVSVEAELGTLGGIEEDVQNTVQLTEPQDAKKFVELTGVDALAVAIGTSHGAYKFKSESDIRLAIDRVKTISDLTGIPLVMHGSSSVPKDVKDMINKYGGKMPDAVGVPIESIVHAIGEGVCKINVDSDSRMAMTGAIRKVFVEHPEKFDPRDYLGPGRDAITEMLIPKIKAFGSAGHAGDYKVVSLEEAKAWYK
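Giardia FBPA (40 nM reagent) was preincubated 10 min at RT with compound (up to 57.5 uM final), then substrate plus GAPDH/TPI/NAD/arsenate coupling system with diaphorase/resazurin was added; resorufin fluorescence (525/598 nm) was read after 20 min.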
TbPYK inhibitor = inhibitors of Trypanosoma brucei pyruvate kinase. Q57TT1. TbPYK enzyme, Kinase-Glo Plus ATP luminescence, 45 min. Potency, µM (highest dose often 76.8 µM), without a hit: at the highest dose activity, negative = inhibition, hits mostly inhibitors. 410,000 compounds, 0.12% hits; also: potency is read from the fitted curve at half-maximal effect; % is scaled to controls: 0 for no effect and ±100 for the full control effect; nearly all actives have a fitted effect of over 50% in size
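Readout: single end-point luminescence (Kinase-Glo Plus, 10 min). Reaction conditions were TbPYK/substrate plus 130 uM ADP, 45 min at RT, pH 7.2 TEA buffer. No-enzyme wells served as controls, and data were normalized before concentration-response fitting.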
Starred values were filed as active, the others as inactive; u = inconclusive; x = no result shown; [ ] = remark or other dose. Only a selection was taken, and hits are over-represented in it overall. Unless noted, calls follow the shape of the dose curve; as a rule, active = well fitted curve in the direction sought with a large enough effect; inconclusive = small, poorly fitted or top-dose-only effect, or another doubt; inactive = no such curve, though single readings can be large; an effect the other way counts as inactive or inconclusive.

SMILES | CHX counter | LmPK inh | Sm TGR block | Shiga inhibitor | FBPA Giardia inh | TbPYK inhibitor
Nc1sc(-c2ccccc2)cc1C(=O)N/N=C/c1ccc(Cl)cc1 | 8.9 | 1.8% | -5.7% | 34.0* | -8.0% | -7.4%
O=C(Cn1ncc2c([nH]c3ccccc32)c1=O)NCc1cccc(Cl)c1 | x | x | -9.5% | x | x | 3.6%
CS(=O)(=O)c1ncc(Cl)c(C(=O)Nc2ccc(N3CCOCC3)cc2)n1 | 59.7* | 2.7% | 15.8µM* | 67.3* | -23.1% | -3.6%
c1csc(-c2nnc(Cc3cccc4ccccc34)o2)c1 | 17.4* | 4.6% | 0.1% | 29.3 | 15.4% | -6.3%
CCc1ccc2nc(NC(=O)c3ccc4c(=O)[nH]c(CN5CCOCC5)nc4c3)sc2c1 | 43.3* | 13.4% | -6.6%[11.4 µM] | 64.5* | 0.3% | -16.1%
COc1cccc(N2C(=O)CC(N3CCC(C(N)=O)(N4CCCCC4)CC3)C2=O)c1 (centres undefined) | 8.7 | -0.8% | 17.8µM* | -3.5 | 1.0% | -1.5%
Cc1cc(C)n(C(C)CNC(=O)c2ccc3c(c2)OCO3)n1 (centres undefined) | 4.1 | -4.8% | 28.8% | 11.2 | 0.9% | -8.0%
Cc1nn(C(C)C(=O)c2cccc(Cl)c2)c(C)c1[N+](=O)[O-] (centres undefined) | 5.0 | -6.8% | 10.7% | -4.5 | -9.8% | -3.2%
O=C1CC(N2CCN(Cc3ccc4c(c3)OCO4)CC2)C(=O)N1c1cccc2ccccc12 (centres undefined) | -2.7 | -6.1% | -20.2%[57.1 µM] | -17.1 | 2.0% | -1.9%
NNc1nc2ccc(F)cc2s1 | 78.1* | -10.0% | -9.4% | 136.5* | u | -1.5%
CS(=O)(=O)N1N=C(c2ccc3nccnc3c2)CC1c1ccccc1 (centres undefined) | 17.0* | 4.2% | -0.4% | 34.7 | -0.3% | -7.0%
O=C(NC1=NCCS1)c1cccc2ccccc12 | 25.9* | -2.1% | 1.6% | 41.3 | -2.7% | -1.2%
C[C@H]1C=CC(=O)C[C@H]1c1c(F)cccc1Cl | 7.1 | x | x | 6.0 | 0.8% | x
CCN(CC)c1cc2c(cc1F)c(=O)c(S(=O)(=O)c1ccc(OC)cc1)cn2Cc1ccccc1 | x | x | -3.8% | x | x | 2.2%
CCc1ccccc1NC(=O)Cn1nc2c3cc(F)ccc3n(Cc3cccc(C)c3)cc-2c1=O | x | x | 7.7% | x | x | 0.5%
O=C(Nc1c(C(=O)N2CCN(c3ccccc3F)CC2)oc2ccccc12)c1cccc(F)c1 | x | x | 13.7% | x | x | 0.0%
Cc1ccccc1NC(=O)CSc1nc2c(oc3ccccc32)c(=O)n1Cc1ccco1 | x | x | -1.1% | x | x | -9.6%
CCOc1cccc2cc(-c3nc4sc(C(=O)Nc5ccc(C)cc5)c(C)c4c(=O)[nH]3)c(=O)oc12 | x | x | -0.2% | x | x | -0.7%
Cc1ccc(C(=O)Nc2cccc3ccccc23)cc1 | 28.7* | -1.4% | -2.4% | 35.2* | 0.1% | -1.3%
C/C(CCC(=O)OC[C@@H]1O[C@H](C#Cc2ccccc2)C=C[C@@H]1Oc1ccc(C)cc1)=N/OC[C@@H](C)[C@H](OCc1ccccc1)C(C)C | x | x | x | x | 0.8%[12.9 µM] | x
CC1(C(=O)NS(=O)(=O)C2CC2)CCCN(C(=O)/C=C/c2ccccc2)C1 (centres undefined) | x | x | x | x | x | 4.5%
Cc1c(N=C/C=C/c2ccccc2)cnn1C | 23.0* | -4.0% | 0.0% | 32.6 | -22.6% | -3.6%
COc1ccc(S(=O)(=O)N2CCCCCC2)cc1NC(=O)CC1OC(=O)c2ccccc21 (centres undefined) | x | x | 39.8µM* | x | x | -14.1%
Cn1cc(C=C2C(=O)Nc3cccnc32)c2ccccc21 | 30.3* | x | x | 32.4* | -25.9% | x
OCCCn1c(-c2ccccc2)n[nH]c1=S | 20.8* | -1.0% | -2.3% | 36.8* | 3.5% | -19.9%
NS(=O)(=O)c1cccc(NC(=O)C2CC(=O)N(Cc3ccco3)C2)c1 (centres undefined) | -0.9 | -1.7% | 50.1µM* | -14.2 | 8.3% | 3.5%
O=C(O)c1ccccc1C(=O)c1cccs1 | -2.7 | 0.8% | 10.4% | -7.3 | 18.6% | -14.2%
CCOc1ccc(NS(=O)(=O)c2cc(NC(=O)c3ccc(C)cc3)ccc2Cl)cc1 | 17.0* | 1.3% | -2.3% | -14.2 | -3.4% | -10.7%
CCCc1cc(C(=O)Nc2cc(Cl)ccc2O)no1 | 31.1* | -7.3% | -0.3% | 92.4* | 8.3% | -2.4%
